Bioassay records from PubChem.
Shown are actives, neighbours in structure and some others; about 3% of the full set was active somewhere.
KDM5B inhibitor – Primary screen for KDM5B Histone Demethylases FDH-coupled qHTS. Potency, µM (doses to about 57.7 µM), usual class: inhibitors. Lysine-specific demethylase 5B (Homo sapiens), Q9UGL1. 220,000 compounds, 2.6% hits. KDM5B demethylase, FDH-coupled NADH fluorescence (FDH is formaldehyde dehydrogenase). AID 1347165, 2019; note: potency is the fitted concentration of half-maximal effect; 0% is about no effect; nearly all actives have a fitted effect of over 70% in size
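Compound dilutions met 200 nM (final) KDM5BΔAP for 10 min at room temperature before substrate addition. The substrate mix held 12.5 µM H3K4me3 with cofactors 25 µM α-ketoglutarate and 50 µM Fe²⁺. NADH signal gain over 30 min defined activity.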
SNCA viab count – GF-AFC viability counterscreen for inhibitors of alpha-synuclein gene (SNCA) expression; HEK-293-SNCA-luc viability, GF-AFC fluorescence, 24 h; Potency, µM (series often up to 57.1 µM), for the others: at the highest dose activity change, negative = cytotoxicity, actives largely listed as cytotoxic; 150,000 compounds, 0.12% hits;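 note: potency is the fitted concentration of half-maximal effect; 0% = DMSO-treated cells and -100% = medium-only wells without cells; nearly all actives have a fitted effect of over 30% in size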
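Cytotoxicity counterscreen: after 24 h compound treatment of genome-edited SNCA-luciferase HEK-293 cells, live-cell protease substrate GF-AFC read by fluorescence after 30 min; activity scaled between DMSO (0%) and medium-only (-100%), curves Hill-fitted.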
SNCA expr inh – Primary qHTS assay for inhibitors of alpha-synuclein gene (SNCA) expression; Potency, µM (titrated, usually from 57.2 µM), for the others: at the top dose activity change, negative = inhibition, usual class: inhibitors; HEK-293 SNCA-luciferase knock-in, luminescence, 24 h; 140,000 compounds, 0.17% hits;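 note: potency is the fitted concentration of half-maximal effect; plate controls were DMSO cells for no effect and cell-free wells for full effect; nearly all actives have a fitted effect of over 45% in size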
IP6K1 inhibitor – Primary qHTS assay for small molecule inhibitors of Inositol hexaphosphate kinase 1 (IP6K1); Inositol hexakisphosphate kinase 1 (Homo sapiens), Q92551; IP6K1 kinase, ADP-Glo luminescence, 2 h; hits give low values; activity change, % (series mostly up to about 58 µM); 140,000 compounds, 0.81% hits; in the data active = activity change below about -25%; note: % is set by controls: 0 for no effect and ±100 for the full control effect
Target sequence (Q92551 whole entry, looked up): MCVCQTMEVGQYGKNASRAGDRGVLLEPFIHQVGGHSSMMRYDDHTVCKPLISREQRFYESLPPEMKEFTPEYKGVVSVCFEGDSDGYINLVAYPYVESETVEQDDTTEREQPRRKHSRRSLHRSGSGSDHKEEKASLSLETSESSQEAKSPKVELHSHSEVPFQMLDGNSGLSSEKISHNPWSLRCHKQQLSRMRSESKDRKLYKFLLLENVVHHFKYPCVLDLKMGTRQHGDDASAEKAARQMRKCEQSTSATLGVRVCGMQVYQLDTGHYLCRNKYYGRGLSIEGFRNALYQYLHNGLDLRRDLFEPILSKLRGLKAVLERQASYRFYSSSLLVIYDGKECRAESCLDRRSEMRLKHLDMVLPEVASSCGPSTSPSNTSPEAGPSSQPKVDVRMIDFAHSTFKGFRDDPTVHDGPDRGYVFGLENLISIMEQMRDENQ
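ADP-Glo luminescence measures ADP made by human IP6K1 during a 2 h RT reaction with ATP/IP6 (mix at 1.3 mM/130 uM); top library doses 57.5 and 19.1 uM final.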
An asterisk follows results filed as active; i = inactive; u = inconclusive; x = no result shown; ! = not active in a repeat; [ ] = another dose, or the depositor's remark. Unless noted, calls come from the whole dose curve; as a rule, active = well fitted curve in the direction sought with a large enough effect; inconclusive = small, poorly fitted or top-dose-only effect, or another doubt; inactive = no such curve, though single readings can be large; an effect the other way counts as inactive or inconclusive.

SMILES	KDM5B inhibitor	SNCA viab count	SNCA expr inh	IP6K1 inhibitor
CN(C)c1cccc(NC(=O)Cc2c[nH]c3ncc(-c4cnn(C)c4)cc23)c1	u	-25%[87.6 µM]	14%[87.6 µM]	-14
O=C(c1ccc2ncccc2c1)N1CCc2c(nc3cc[nH]n3c2=O)C1	u	0%	78%	31
CC(C)c1nc(-c2ccc(OC3CCN(C(=O)c4ccoc4)C3)cc2)no1 (stereo not given)	x	17%	0%	4
Cn1nc(-c2ccncc2)cc1NC(=O)c1ccc(C(F)(F)F)cc1	x	-8%	-15%	-2
Cc1cccc(C)c1-c1cc(C(=O)NCCCc2ccccc2)c2cnn(C)c2n1	x	1%	u	-3
CC(C)NC(=O)C(C)ONC(=O)c1cccc(C(F)(F)F)c1 (stereo not given)	i	x	x	x
Cn1ccc2c(C(=O)NCc3cccnc3)nc(-c3ccc(F)cc3)cc21	i	-6%[87.6 µM]	4%[87.6 µM]	-2
CCc1noc(-c2cccn3c(CNC(=O)C4CC4)nnc23)n1	25µM*	-3%	-15%	-2
CC(C)c1ccc(C(=O)N[C@H](C2CCNCC2)C2CC(O)C2)c(=O)n1C (stereo not given in full)	25µM*	-4%	u	-2
CC(C)(C)C(=O)NC1CCN(c2nc3ncccc3o2)CC1	25µM*	5%[87.6 µM]	u	-6
Cc1nn(-c2ccccc2)c2c1C(C(C)C)N(C1CCN(C(=O)c3ccccc3Cl)C1)C2=O (stereo not given)	x	x	x	-4
CC(=O)N1CCN(C(=O)c2cc3ccccc3[nH]c2=O)CC(O)C1 (stereo not given)	28µM*	-3%	-15%	-11
Cc1ccccc1C(=O)NCc1nnc2cc(-c3nc(C4CC4)no3)ccn12	28µM*	-24%	u	6
O=C(NC1CCN(c2cc(-c3cccs3)[nH]n2)C1)c1cccc(OC(F)(F)F)c1 (stereo not given)	5µM*	-1%	-24%	4
Cc1cc(C(=O)NCC(F)(F)F)c2c(C3CCCN3)noc2n1 (stereo not given)	50µM*	2%	15%	0
CCOC(=O)c1ccc(N2C(=O)c3n[nH]c(-c4cccs4)c3C2c2ccc(C)cc2)cc1 (stereo not given)	i	-2%	23%	-10
Cc1noc(C)c1-c1cc(-c2cccc(CO)c2)cn2cncc12	35µM*	4%[87.6 µM]	4%[87.6 µM]	-14
CCCC(C)N1CC2(CCN(C(=O)c3cnn4ccccc34)CC2)OC1=O (stereo not given)	28µM*	6%	16%	1
Cc1nn(-c2ccccc2)c2c1C(C1CC1)N(C1CN(C(=O)c3ccc4c(c3)OCO4)C1)C2=O (stereo not given)	x	x	x	24
Nc1cccn2nc(C3CCC3)nc12	18µM*	10%	-3%	12
CNC(=O)c1cnn2c1CN(C(=O)c1ccccc1)CC2	i	-3%[87.6 µM]	-8%[87.6 µM]	8
O=C1Cc2c(-c3ccccc3OCc3ccccc3)n[nH]c2CN1Cc1ccccc1	u	-13%[87.6 µM]	10%[87.6 µM]	14
CCOc1ccc(-c2cc3c(=O)n(CCNC(=O)c4cnccn4)ccn3n2)cc1	25µM*	0%	101%	-10
O=C(NCc1nnc2cc(-c3nc(C4CC4)no3)ccn12)c1ccccc1F	8.9µM*	-6%	-21%	11
CN1C[C@@H](NC(=O)c2ccc(C(C)(C)C)cc2)C[C@H]1c1nc(-c2ccc3c(c2)OCO3)no1	35µM*	u	-29%	-4
SMILES	KDM5B inhibitor	SNCA viab count	SNCA expr inh	IP6K1 inhibitor
COc1ncccc1-c1cnc2[nH]cc(CC(=O)NCc3ccco3)c2c1	35µM*	-9%[87.6 µM]	14%[87.6 µM]	-19
CC1(C)CC(Nc2nccc(-c3cnn(-c4ccccc4)c3)n2)CC(C)(C)N1	28µM*	-7%	2%	1
O=C(NCc1nnc2cc(-c3nc(C4CC4)no3)ccn12)c1cccc(Cl)c1	14µM*	-12%	-24%	33
Cc1c(O)ccc2c(=O)c(-c3nc4ccccc4s3)coc12	i	x	x	x
CCOc1cc(C(=O)Nc2ncc(C)s2)ccc1OC	i	x	x	x
c1cncc(-c2ccnc(NCCCn3nccc3C3CC3)n2)c1	28µM*	0%	-18%	9
Cc1nc2scc(CC(=O)NCc3ccco3)n2c(=O)c1-c1cc(C)n(-c2ccccc2F)n1	28µM*	-1%	6%	-3
Cc1nc2cc(C(=O)Nc3ccccc3N3CCCC3=O)ccc2n1-c1ccccc1	i	x	x	x
CNC(=O)c1cc(Nc2cccc(N(C)C)c2)cc2c1OCCN2Cc1cccnc1	u	7%[87.6 µM]	6%[87.6 µM]	-19
COc1cc(OC)cc(-c2onc(C)c2C(=O)NCCC(c2ccccc2)c2ccccc2)c1	32µM*	1%	-16%	-16
Cc1ccc([S+](=O)([O-])N2CC(=O)N(Cc3cccc(F)c3)CC(O)C2)cc1 (stereo not given)	x	x	x	-5
CCc1noc(-c2nc(-c3ccc(OC)c(OC)c3)no2)n1	i	-3%	23%	0
COc1cc(-c2ccnc3nc(-c4ccco4)nn23)cc(OC)c1OC	25µM*	-3%	13%	-8
CCOC(=O)[C@H]1[C@@H](O)C(=O)NC12CCN(C(=O)OCC(C)C)CC2	x	x	x	1
O=C(NCc1cc2n(n1)CCCNC2)c1ccc(Cn2cnnn2)cc1	i	3%	-4%	23
CCC(c1cccs1)N1C(=O)[C@H]2CN(S(=O)(=O)c3ccccc3)C[C@H]2C1=O (stereo not given in full)	i	4%	-19%	5
COc1ccc(OC)c(NC(=O)Cn2c(N3CCCCC3)nc(C)c(C)c2=O)c1	u	3%	14%	22
COCCn1c(=O)c2c(n1Cc1ccccc1)CN(Cc1cccnc1OC)CC2	35µM*	-7%[87.6 µM]	53%[87.6 µM]	2
COc1ccc(C(C)NC(=O)c2noc(-c3ccc[nH]c3=O)n2)cc1OC (stereo not given)	32µM*	12%	u	13
COc1ccc(C(=O)Nc2ccc(-c3noc([C@@H]4CCCN4Cc4ccc(F)c(F)c4)n3)cn2)cc1	28µM*	-19%	-4%	-10
CCn1cnc2c1c(=O)n(CC(=O)N1CCN(C)CC1)c(=O)n2Cc1ccccc1	i	x	x	x
COc1ccccc1N1CCN(c2nc3c(S(=O)(=O)c4ccc(C)c(C)c4)nnn3c3ccc(Cl)cc23)CC1	u	-5%	-3%	-28*
O=C(c1ccncc1)N1C[C@@H]2OCC(=O)N(Cc3ccncc3)[C@@H]2C1	u	1%[87.6 µM]	9%[87.6 µM]	-7
Cc1ccc2c(C(=O)N(C)C)cnn2c1	32µM*	0%[87.6 µM]	5%[87.6 µM]	0
